# About 830 (0.38%) of roughly 220,000 compounds were called active. A selection follows. Potency and affinity values are given separately. Unmarked numbers belong to inactive results.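 The calls were made as follows: active = compound inhibiting the enzyme by more than half at any dose during confirmatory dose-response retesting; inconclusive = strong single-dose inhibitors picked by rank but not retested; inactive = the rest.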
# Biological target: Leucine aminopeptidase (Plasmodium falciparum (isolate 3D7)) (UniProt Q8IL11)
# Assay: P. falciparum M17LAP inhibitors, primary screen, biochemical, fluorogenic H-Leu-NHMec substrate, 1536-well (AID 1619);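 also: plate controls were full reaction with DMSO carrier for no effect and no enzyme background for full effect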
# Details: recombinant M17LAP, H-Leu-NHMec fluorogenic kinetic assay; at 30 µM; active compounds read high
# Sequence of Leucine aminopeptidase (Plasmodium falciparum (isolate 3D7)) (Q8IL11 whole entry, looked up): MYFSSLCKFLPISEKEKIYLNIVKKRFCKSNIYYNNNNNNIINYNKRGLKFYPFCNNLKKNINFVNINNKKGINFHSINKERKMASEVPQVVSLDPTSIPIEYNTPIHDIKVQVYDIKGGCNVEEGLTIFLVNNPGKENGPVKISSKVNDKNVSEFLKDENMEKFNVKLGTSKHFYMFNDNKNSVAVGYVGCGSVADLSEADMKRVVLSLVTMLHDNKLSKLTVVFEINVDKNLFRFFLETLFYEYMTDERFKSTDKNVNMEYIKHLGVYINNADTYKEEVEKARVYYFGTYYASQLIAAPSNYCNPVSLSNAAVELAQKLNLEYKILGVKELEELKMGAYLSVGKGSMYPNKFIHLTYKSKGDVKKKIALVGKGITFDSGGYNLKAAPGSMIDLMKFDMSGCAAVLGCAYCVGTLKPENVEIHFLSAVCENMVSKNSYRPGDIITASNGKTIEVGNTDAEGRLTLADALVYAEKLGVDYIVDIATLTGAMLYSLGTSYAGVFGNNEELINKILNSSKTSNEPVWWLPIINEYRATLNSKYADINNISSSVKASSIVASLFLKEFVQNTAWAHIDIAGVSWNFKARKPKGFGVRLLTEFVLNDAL
row,Compound,inhibition [%]
1,O=C(COC(=O)Cc1c[nH]c2ccccc12)Nc1ccccc1,0.86
2,CC(C)(C)c1ccc(C(=O)C2CCCN(C(=O)C3CCOCC3)C2)cc1 (configuration not stated),-15.1
3,O=C(CN1CCC(n2nnc3cc(C(F)(F)F)ccc32)CC1)N1CCc2ccccc21,10.6
4,COc1ccc(CCNC(=O)CN2C(=O)c3ccccc3S2(=O)=O)cc1,34.7
5,O=C(CN1C(=O)c2ccccc2S1(=O)=O)NCCC1=CCCCC1,43.9
6,O=C(CN1C(=O)c2ccccc2S1(=O)=O)Nc1ccccc1C(=O)NCc1ccco1,23.5
7,CC(C)(C)SCCNC(=O)CN1C(=O)c2ccccc2S1(=O)=O,32.2
8,Cc1ccc(CSCCNC(=O)CN2C(=O)c3ccccc3S2(=O)=O)cc1,46.9
9,Cc1ccc(SCCNC(=O)CN2C(=O)c3ccccc3S2(=O)=O)cc1,54.1
10,Cc1ccc(N(C(C)C(=O)O)S(=O)(=O)c2c(C)[nH]c(=O)[nH]c2=O)cc1 (configuration not stated),3.87
11,c1ccc(Cn2nnc3c(N4CCc5ccccc54)ncnc32)cc1,-4.35
12,CCCNC(=O)NS(=O)(=O)c1cnccc1Sc1ccc(Cl)c(Cl)c1,9.08
13,Cc1ccc(NC(=O)Cn2cccc2C2=NC(c3ccccc3)CO2)cc1C (configuration not stated),-6.31
14,COC(=O)CSc1nc2cc3c(cc2cc1C)OCO3,-14.1
15,Cc1c(Br)ccc(NC(=O)CCN2C(=O)C3C4CCC(C4)C3C2=O)c1C (configuration not stated),15.8
16,Cc1cc(NC(=O)CCN2C(=O)C3C4CCC(C4)C3C2=O)cc(C)c1Br (configuration not stated),3.99
17,O=C(NCc1ccccn1)C(=O)N/N=C/c1ccc2c(c1)OCO2,9.75
18,Nc1nc2c(s1)CC(c1ccccc1)CC2 (configuration not stated),18.1
19,COc1ccc(C2CC(=O)c3sc(NC(C)=O)nc3C2)cc1 (configuration not stated),-0.56
20,COc1ccc(Nc2ncc3c(n2)CC(c2ccc(OC)cc2)CC3=O)cc1 (configuration not stated),0.52
21,Nc1nc2c(s1)C(=O)CCC2,12.6
22,Nc1nc(SCC(=O)Nc2ccc3c(c2)OCO3)n[nH]1,4.7
23,Cc1csc(SCC(=O)Nc2ccc3c(c2)OCCO3)n1,-1.69
24,CC(C)C(=O)Nc1nnc(SCC(=O)Nc2ccc3c(c2)OCO3)s1,14.7
25,Cc1cc(=O)[nH]c(SCC(=O)Nc2ccc3c(c2)OCCO3)n1,36.2

row,Compound,inhibition [%]
1,CCCC(=O)Nc1nnc(SCC(=O)Nc2ccc3c(c2)OCCO3)s1,-3.46
2,O=C(CSc1ncn(-c2ccccc2)n1)Nc1ccc2c(c1)OCCO2,27.7
3,CCc1c(C)nc(SCC(=O)Nc2ccc(Br)cc2)[nH]c1=O,19.5
4,CC(C)c1nc(SCC(=O)Nc2ccc3c(c2)OCCO3)n[nH]1,20.1
5,CCc1nc(SCC(=O)N2CCN(c3ccccc3)CC2)c2c(=O)n(C)c(=O)n(C)c2n1,3.46
6,O=C(Nc1ccc(S(=O)(=O)NCc2ccco2)cc1)C1CCCCC1,2.33
7,CC(=O)c1sc(NC(=O)CCOc2ccccc2)nc1C,-0.71
8,CCN1CCN(C(=O)CN(C)S(=O)(=O)c2ccc(Cl)cc2)CC1,-6.75
9,CC(C)CNC(=O)C1CCN(c2ccc(S(=O)(=O)N3CCOCC3)cc2)CC1,-3.46
10,CSc1nc(Cc2ccccc2)nc2ccccc12,0.06
11,COc1ccc2c(c1)c(C(=O)N/N=C/c1ccc(OC)c(OC)c1)c(C)n2C,-4.74
12,COc1ccc2c(c1)c(C(=O)N/N=C/c1cccc(O)c1)c(C)n2C,11.1
13,COCCNC(=O)CN(c1ccccc1OC)S(C)(=O)=O,6.69
14,CC(=O)Nc1ccc(NC(=O)/C=C/c2ccccc2)cc1,-5.95
15,COc1cccc(OCCCCN2CC(C)OC(C)C2)c1 (configuration not stated),8.69
16,O=C1OCCC1Sc1nc2cc(Cl)ccc2s1 (configuration not stated),11.7
17,CSc1nc2cc(Cl)ccc2s1,-8.15
18,Cc1cc(C(F)(F)F)nc(SCC(=O)NC2CC3CCC2C3)n1 (configuration not stated),4.48
19,O=C(N/N=C/c1ccncc1)c1ccc(COc2cccc3cccnc23)cc1,8.86
20,Cc1ccccc1NC(C)C(=O)N/N=C/c1ccccc1OCc1cccc(Br)c1 (configuration not stated),-0.47
21,O=C(N/N=C/c1cccc(O)c1)c1ccc(COc2cccc3cccnc23)cc1,3.53
22,COc1cccc(/C=N/NC(=S)Nc2cccc(C(=O)O)c2)c1O,44.2
23,CC(Nc1ccc(Br)cc1)C(=O)N/N=C/c1ccccc1OCc1ccccc1 (configuration not stated),-9.93
24,COc1ccc(NC(C)C(=O)N/N=C/c2ccccc2OCc2cccc(Br)c2)cc1 (configuration not stated),3.79
25,CC1(C)CC2CC(C)(CN2/C=C2/CCCCC2=O)C1 (configuration not stated),16.8

row,Compound,inhibition [%]
1,CCC1S/C(=N/N=C/c2ccco2)N(c2ccc(F)cc2)C1=O (configuration not stated),5.93
2,O=[N+]([O-])c1cccc2ccc(/C=C/c3ccc(C(F)(F)F)cc3)nc12,5.36
3,Cc1cc(N=Cc2c(O)n(-c3ccc(C)c(C)c3)c(=O)c3ccccc23)no1,-34.1
4,COc1ccc(OCC(=O)OC(C)CN2CCOCC2)cc1 (configuration not stated),4.55
5,COc1cccc(CC(=O)n2nc(N)c3cc4ccc(OC)cc4nc32)c1,-8.98
6,O=C(CCC(=O)N1CCN(S(=O)(=O)c2ccc(Cl)cc2)CC1)Nc1ccc2ccccc2c1,-4.1
7,CCc1ccc(C2NC(=S)NC3=C2C(=O)CC(C)(C)C3)cc1 (configuration not stated),-1.26
8,CCOC(=O)c1c(C)[nH]c(C(=O)/C(C#N)=C/c2ccc(OC)c(OC)c2)c1C,9.47
9,CC(C)NC(=O)COC(=O)c1ccc(S(=O)(=O)N2CCCC2)cc1,-2.13
10,CCCS(=O)(=O)N1CCN(S(=O)(=O)c2ccccc2)CC1,-6.24
11,O=C(CCC(=O)N(CC(=O)NC1CCCCC1)c1ccc2c(c1)OCCO2)Nc1ccccn1,9.63
12,O=C(CSc1nnc(Nc2ccccc2F)s1)c1cc2ccccc2o1,32.5
13,COc1ccc(Nc2nnc(SCC(=O)c3cc4ccccc4o3)s2)cc1,4.36
14,O=S(=O)(c1ccccc1)N1CCN(c2nc(-c3cccs3)nc3ccccc23)CC1,4.27
15,CC(C)CC(NC(=O)c1cccs1)c1nnc(SCc2ccc(Cl)c(Cl)c2)n1C (configuration not stated),4.91
16,C/C=C/C(=O)OCC(=O)Nc1ccc(SC(F)F)cc1,-1.79
17,Cc1nn(-c2ccccc2)c(N2CCCC2)c1/C=C1\N=C(c2ccccc2)OC1=O,2.36
18,O=C(O)C1CC=CCC1C(=O)Nc1ccccc1C(=O)N1CCN(c2ccc(Cl)cc2)CC1 (configuration not stated),56.6
19,O=C(O)C1CCCCC1C(=O)Nc1cccc2ccccc12 (configuration not stated),39.5
20,O=C(O)C1CCCCC1C(=O)Nc1ccc(F)cc1F (configuration not stated),41.3
21,Cc1ccc(Cl)cc1NC(=O)C1CCCCC1C(=O)O (configuration not stated),10.3
22,Cc1ccc(F)c(NC(=O)C2CCCCC2C(=O)O)c1 (configuration not stated),4.08
23,COC(=O)c1ccccc1NC(=O)C1CC=CCC1C(=O)O (configuration not stated),29.7
24,O=C(CCC(=O)Nc1ccc(Cl)cc1Cl)NNC(=O)[C@@H]1CCCC[C@@H]1C(=O)O,-2.95
25,O=C(O)C1CCCCC1C(=O)Nc1ccccc1Cl (configuration not stated),43.9

row,Compound,inhibition [%]
1,COc1ccc(C(=O)Nc2cccc(-c3nc4ncccc4o3)c2C)cc1OC,2.86
2,COc1ccc(Cn2c(CCC(=O)Nc3ccc(C)cc3)nc3cccnc32)cc1,-4.5
3,CCOC(=O)C(C(=O)OCC)C1CS(=O)(=O)CC1C(C(=O)OCC)C(=O)OCC (configuration not stated),17
4,COc1ccc(CCNC(=O)CC2Nc3ccccc3NC2=O)cc1 (configuration not stated),3.68
5,COc1ccccc1NC(=O)NCc1ccco1,4.76
6,Cc1cc(=O)[nH]c(SCC(=O)Nc2ccc(Br)cn2)n1,19.5
7,O=C(O)C1=C(C(=O)Nc2cc(C(F)(F)F)ccc2Cl)CCCC1,8.32
8,O=C(O)C1CC=CCC1C(=O)NNc1c(Cl)cc(Cl)cc1Cl (configuration not stated),3.9
9,O=C(CNC1CC1)Nc1cc(C(F)(F)F)ccc1Cl,1.31
10,O=C(NNC(=O)[C@H]1CC=CC[C@H]1C(=O)O)c1ccc(Cl)cc1Cl,0.37
11,CCOC(=O)c1cnc2c(OC)cccc2c1Nc1ccc2c(c1)OCCO2,2.45
12,O=C(Nc1nc2cc3c(cc2s1)OCCO3)c1ccc(N2C(=O)CCC2=O)cc1,0.52
13,O=C(O)c1cc2c(cc1Br)OCCCO2,-43.7
14,COc1ccc(OC)c(NC(=O)c2cccnc2Sc2ccccc2)c1,-17.3
15,CC1CC(C)CN(CCOc2ccc(Br)cc2)C1 (configuration not stated),-2.12
16,CC(C)(C)C(=O)N1CCC[C@H]1C(O)(c1ccccc1)c1ccccc1,-4.15
17,OC(CNCc1ccccn1)c1ccccc1 (configuration not stated),-7.85
18,COc1cccc(NC2=CC(=O)CC(C)(C)C2)c1,-33.9
19,Clc1ccc(Nc2ccc(Cl)nn2)cc1,-4.12
20,Clc1cc(Cl)cc(Nc2ncnc(-n3cccc3)n2)c1,12.9
21,S=c1[nH]nc(Nc2ccc(Cl)cc2)s1,11.5
22,COC(=O)C1=C(Nc2cc(Cl)cc(Cl)c2)CSC1,5.27

# From PubChem BioAssay AID1619 (SRMLSC, 2009)
